From PubChem BioAssay AID1159554 (Broad Institute, 2015)
In all, about 94,000 compounds went through this assay and about 2,100 (2.2%) were called active. Shown is part of a subset that was picked to be rich in actives. Unmarked numbers belong to inactive results. Rule as the data show it: active = activity change below about -80%; inconclusive = no clear call, values can overlap the other calls; inactive = above that.

Test: P. falciparum Dd2 growth inhibitors, primary screen, SYBR Green fluorescence, single dose replicates (AID 1159554)
Conditions: 72 h, at 10 µM, hits give low values

SMILES | activity change
C[C@H](CO)N1C[C@H](C)[C@@H](CN(C)Cc2ccc(C(=O)Nc3ccccc3N)cc2)Oc2c(NC(=O)c3ccc(-c4nccs4)cc3)cccc2C1=O | -90% (active)
Cc1noc(C)c1NC(=O)Nc1ccc2c(c1)CC(=O)N([C@@H](C)CO)C[C@@H](C)[C@H](CN(C)Cc1ccc(Oc3ccccc3)cc1)O2 | -81.8% (active)
O=C(C[C@@H]1CC[C@@H](NS(=O)(=O)c2ccc(F)cc2)[C@@H](CO)O1)NCCc1ccncc1 | 23.4%
CO[C@H]1CN(C)C(=O)c2cc(NC(=O)c3cnccn3)ccc2OC[C@H](C)N(C(=O)C2CC2)C[C@H]1C | -22.3%
C[C@H](CO)N1C[C@H](C)[C@@H](CN(C)C(=O)c2ccncc2)Oc2cc(C3=CCCCC3)ccc2S1(=O)=O | -11.8%
CCCNC(=O)Nc1ccc2c(c1)C(=O)N(C)C[C@@H](OC)[C@H](C)CN(CCC)[C@@H](C)CO2 | 21.3%
CC(C)NC(=O)N1[C@@H]2CN(C(=O)Nc3ccc(F)cc3)c3ccccc3[C@@H]2[C@@H]1CO | 18.6%
COc1ccc(S(=O)(=O)N(C)C[C@@H]2OCCCC[C@H](C)Oc3ccc(NC(=O)Nc4ccccc4)cc3C(=O)N([C@@H](C)CO)C[C@H]2C)cc1 | -79.2%
COc1ccc(S(=O)(=O)Nc2ccc3c(c2)C(=O)N([C@@H](C)CO)C[C@H](C)[C@@H](CN(C)C(=O)Nc2ccc4c(c2)OCO4)OCCCC[C@@H](C)O3)cc1 | -81.3% (active)
COc1ccccc1-c1ccc2c(c1)O[C@@H](CN(C)C)[C@H](C)CN([C@H](C)CO)S2(=O)=O | -28.9%
COCC(=O)Nc1ccc2c(c1)C(=O)N(C)[C@H]1CC[C@@H](CC(=O)NCc3cccc(F)c3)O[C@H]1CO2 | -2.71%
C[C@H](CO)N1C[C@H](C)[C@@H](CN(C)C(=O)C2CC2)Oc2cc(-c3cccc(C#N)c3)ccc2S1(=O)=O | -26.1%
CC(=O)N1[C@H](CN(C)S(=O)(=O)c2ccccc2)[C@H](c2ccccc2)[C@@H]1CO | 4.68%
COc1ccc(NC(=O)Nc2ccc3c(c2)C(=O)N([C@H](C)CO)C[C@H](C)[C@@H](CN(C)C(=O)Nc2ccc(OC)cc2)OCCCC[C@H](C)O3)cc1 | -22.2%
C[C@H](CO)N1C[C@H](C)[C@@H](CN(C)S(=O)(=O)c2cccc(F)c2)OCc2ccccc2-c2c(n(C)c3ccccc23)C1=O | -87.4% (active)
C[C@@H]1CN([C@@H](C)CO)C(=O)c2cccc(NS(=O)(=O)c3cccs3)c2O[C@H]1CN(C)Cc1ccncc1 | 28.4%
CCNC(=O)C[C@@H]1CC[C@H]2[C@@H](COc3ccc(NC(=O)Cc4cccs4)cc3C(=O)N2C)O1 | 3.93%
CNC[C@H]1Oc2cc(C#Cc3ccccn3)ccc2S(=O)(=O)N([C@H](C)CO)C[C@@H]1C | -6.84%
COCC(=O)N1[C@H](CO)[C@@H](c2ccccc2)C12CN(Cc1cc(F)ccc1F)C2 | -89% (active)
O=C(Nc1ccc(F)cc1)N[C@H]1C=C[C@@H](CC(=O)N2CCOCC2)O[C@H]1CO | -16.7%
C[C@@H]1CN([C@H](C)CO)C(=O)c2cccc(NC(=O)Nc3cccc4ccccc34)c2O[C@@H]1CN(C)C(=O)Nc1ccc(F)cc1 | -95.3% (active)
COc1ccc(NC(=O)Nc2cccc3c2O[C@@H](CN(C)C(=O)NC(C)C)[C@H](C)CN([C@H](C)CO)C3=O)cc1 | -26.3%
COc1ccc(NC(=O)N(C)C[C@@H]2Oc3ncc(-c4ccc(C#N)cc4)cc3C(=O)N([C@@H](C)CO)C[C@H]2C)cc1 | 34.7%
COc1ccc(NC(=O)Nc2ccc3c(c2)C(=O)N([C@H](C)CO)C[C@H](C)[C@@H](CN(C)S(=O)(=O)c2ccc(OC)cc2)OCCCC[C@H](C)O3)cc1 | 0.392%
CO[C@H]1CN(C)C(=O)c2cc(NC(=O)Nc3ccc4c(c3)OCO4)ccc2OC[C@@H](C)NC[C@@H]1C | -43.8%
CC(C)(C)[S@@](=O)N1Cc2cc(C(=O)NCc3ccc4c(c3)OCO4)nc(-c3cccc(-c4ccccc4)c3)c2[C@H]1CCO | -48.4%
C[C@@H]1CN([C@H](C)CO)S(=O)(=O)c2ccc(C#Cc3ccncc3)cc2O[C@@H]1CN(C)S(=O)(=O)c1ccc(F)cc1 | -83% (active)
O=C(Nc1ccccc1F)N1C[C@H]2[C@@H](c3ccccc31)[C@@H](CO)N2C(=O)Cc1cccnc1 | 13.8%
COc1ccc(NC(=O)Nc2ccc3c(c2)C(=O)N([C@@H](C)CO)C[C@H](C)[C@H](CN(C)CC2CCCCC2)O3)cc1 | 13.9%
C[C@H](CO)N1C[C@H](C)[C@H](CN(C)C(=O)C2CCC2)Oc2ncc(C#CCc3ccccc3)cc2C1=O | -34.2%
